Activity calls are given as the source filed them. Where a call stands in place of a potency, no number is given. The call rests on the fitted dose curve.

The assay is described as follows: G protein-coupled receptor (GPCR) small molecule agonists, calcium flux assay: HEK293 wild type cell line counter screen (AID 1920065). Conditions: HEK293 WT calcium flux, fluorescence, agonist mode; series mostly up to 57.6 µM; activation: at the top concentration. An excerpt:
U.S. Tox21 Program National Center for Advancing Translational Sciences [NCATS] Division of Preclinical Innovation [DPI] U.S. Environmental Protection Agency [EPA] National Institutes of Environmental Health Sciences [NIEHS] National Toxicology Program [NTP] U.S. Food and Drug Administration [FDA] Assay overview: The increased intracellular calcium release that occurred upon G protein-coupled receptor (GPCR) activation led to the frequent use of calcium flux assays to detect GPCR activation. For the purpose of studying and screening compounds that may activate GPCR, receptor-overexpressing models were typically generated using Hek293 wild-type (WT) cells. In order to eliminate the compounds that may have induced calcium release for non-specific activation, a counter-assay utilizing calcium flux on Hek293 WT cells was performed. The data were formulated in order to serve as a control for any calcium flux detection utilizing Hek293 cells with either GPCR overexpression or gene modification. The procurement of Hek293 WT cells from ATCC. Fluorescence intensity can be utilized to determine the activation of the compound in a calcium flux assay. As a counter control, this cell line was utilized to screen the Tox21 10K compound library.
Assay Protocol Summary: Hek293 cells were dispensed at 1500cells/4uL/well in 1536-well black wall/clear bottom plates using a multidrop dispenser. After the assay plates were incubated at a 37 C/5% CO2 incubator for 18 hours, 4 uL of Calcium Dye Solution was added to each well. The plates were incubated at 37 C for 1 hour. For agonist mode, 23 nL of compounds dissolved in DMSO, positive control (ATP) or DMSO only was transferred to the assay plate by a pin tool station. The fluorescence intensity in the plates was measured using FDSS 7000EX kinetic plate reader with a filter set of Ex/Em=480/540 for 3 min at 1 sec intervals. Each test compound was measured at 15 concentrations and in triplicates.
For orientation: Calcium assays in cells follow changes in intracellular calcium, usually with a dye or a luminescent sensor.
Take `ClCCOCOCCCl`: the “activation” value was 0.51% (inactive).
In the case of `Fc1cc(Br)ccc1CBr`, the “activation” value is -0.228% [at 26.5 µM] (inactive).
Turning to `CN1CSC(=S)N(C)C1`, the Potency result was “inactive”.
`COC(=O)C(Br)CBr` (stereo not given): the “activation” value was 0.26% (inactive).
Take `Cc1cc(-c2ccc(N)c(C)c2)ccc1N`: the Potency entry is “inactive”.
As for `COC(=O)c1cncn1C(C)c1ccccc1` (stereo not given), the “activation” value was -0.507% [at 26.5 µM] (inactive).
As to `C[C@]12C=CC3=C4CCC(=O)C=C4CC[C@H]3[C@@H]1CC[C@@H]2O`, the Potency entry was “inactive”.
For the molecule `Oc1ccc(Cl)cc1Cl`, the Potency result is “inactive”.
As to `CC(C)(C)OOC(=O)c1ccccc1`, the Potency entry is “inactive”.
As to `[Cl-].[Cl-].[Hg+2]`, the “activation” value is 17.9% (inactive).
Still for that read-out and setting: under `O=C(Cl)/C=C/C(=O)Cl` stands -0.183% (inactive).
For `N#Cc1cc(Br)c(O)c(Br)c1`, the Potency result is “inactive”.
For the molecule `CC[C@H](N)c1ccccc1`, the “activation” value was 0.0913% (inactive).
In the case of `C=CC(=O)OCC(CC)(COC(=O)C=C)COC(=O)C=C`, the Potency result is “inactive”.
On the same count and under the same terms, the entry for `CCN(CC)C(=O)SCc1ccc(Cl)cc1` is “inactive”.
On to `N#Cc1cccc(C#N)c1`, for which the Potency entry was “inactive”.
As to `CCNc1nc(NCC)nc(SC)n1`, the “activation” value is -1.46% (inactive).
The same measure, in the same setting: the figure for `CCCCCON=O` is -0.333% (inactive).
`CCCCCCCCCCCCCCCC[n+]1ccccc1`: the Potency entry was “inactive”.
As to `CCCCCCC#N`, the “activation” value is -0.304% (inactive).
`C1CC2OC2CC1C1CO1` (stereo not given): the Potency entry is “inactive”.
On to `Cc1ccc(Cl)c(O)c1`, for which the “activation” value is 0.691% [at 26.5 µM] (inactive).
The same measure, in the same setting: under `NNC(=O)c1ccccc1` stands 0.289% (inactive); under `C=CCCl`, 0.309% (inactive); under `N#Cc1ccc(Cl)cc1`, -0.0238% (inactive).
As for `ClC(Cl)(Cl)Br`, the Potency result is “inactive”.
Take `BrCc1ccc(Br)cc1`: the “activation” value is -0.23% (inactive).
On the same count and under the same terms, under `Cc1cnc[nH]1` stands -0.0326% (inactive).
As to `CCOP(=O)(OCC)Oc1ccc([N+](=O)[O-])cc1`, the Potency result is “inactive”.
Regarding `Cc1ccc2ccccc2c1`, the “activation” value is 1.26% (inactive).
In the case of `O=[N+]([O-])/C=C/c1ccccc1`, the Potency result was “inactive”.
For the molecule `O=c1[nH]c2ccccc2n1C1CCN(CCCC(c2ccc(F)cc2)c2ccc(F)cc2)CC1`, the Potency result was “inactive”.
For `O=C/C=C/c1ccccc1`, the Potency result is “inactive”.
The same measure, in the same setting: under `Oc1c(Br)cc(Br)cc1Br` stands “inactive”.
Turning to `COC(=O)Nc1nc2ccccc2[nH]1`, the Potency entry is “inactive”.
On to `Cc1cc(-c2cc(C)c(N)c(C)c2)cc(C)c1N`, for which the Potency result was “inactive”.
The same measure, in the same setting: the entry for `Cc1cc(Cl)ccc1OC(C)C(=O)O` (stereo not given) is “inactive”.
As to `Cc1ccc2c(C)cccc2c1`, the “activation” value is -0.558% (inactive).
Take `OCCSCSCCO`: the “activation” value is -0.037% (inactive).
As for `[Cl-].[Cl-].[Cl-].[Fe+3]`, the Potency result is “inactive”.

For the origin of these results see PubChem BioAssay (Tox21).
